# According to PubChem BioAssay (Tox21):
# A number with no mark means an inactive call. Results filed as inconclusive are left out. A call without a number means that no potency is given here. Activity calls are given as the source filed them. Calls come from the whole dose curve; as a rule, active = well fitted curve in the direction sought with a large enough effect in the repeat runs; inconclusive = weak or mixed curves; inactive = no such curve, though single readings can be large; an effect the other way counts as inactive or inconclusive.
# Key:
# [1] = qHTS RealTime-Glo MT Cell Viability Assay in HEK293 cells - 16 hour (AID 1224872); note: nearly all actives have a fitted effect of over 50% in size; note: potency is the fitted concentration of half-maximal effect
# Procedure, shortened: (§1)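 Reads taken at 0, 8, 16, 24, 32 and 40 h from the same wells. HEK293 cells (600/well) carried RealTime-Glo reagents from seeding, with compound added after a 5 h settle at 37 C.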
# [2] = qHTS RealTime-Glo MT Cell Viability Assay in HepG2 cells - 8 hour (AID 1224873); note: nearly all actives have a fitted effect of over 55% in size
# Procedure, shortened: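 Real-time viability: cells seeded at 600 per well together with NanoLuc and cell-permeant prosubstrate, compounds added after 5 h incubation. Luminescence tracked at 0, 8, 16, 24, 32 and 40 h of exposure.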
# [3] = qHTS RealTime-Glo MT Cell Viability Assay in HEK293 cells - 40 hour (AID 1224874); settings: RealTime-Glo luminescence; max response: hits give low values; note: nearly all actives have a fitted effect of over 50% in size
# Procedure, shortened: (§2)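 600 cells/well were plated with the nonlytic NanoLuc/prosubstrate reagent, pre-incubated 5 h, then given 23 nL of compound in DMSO. Incubation at 37 C for 40 h, with luminescence from viable-cell-reduced substrate read repeatedly from 0 h.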
# [4] = A CellTox Green Cytotoxicity Assay to monitor cytotoxicity in HEK293 cells - 24 hour (AID 1224875); note: series mostly up to about 77 µM; nearly all actives have a fitted effect of over 45% in size
# Procedure, shortened: (§3)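 HEK293 cells, 600/well, were preincubated 5 hours and then exposed to compounds at 37 C for up to 40 hours. A cell-impermeant cyanine dye staining dead-cell DNA was read by fluorescence at 0, 8, 16, 24, 32 and 40 h time points.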
# [5] = A CellTox Green Cytotoxicity Assay to monitor cytotoxicity in HepG2 cells - 16 hour (AID 1224876); note: nearly all actives have a fitted effect of over 45% in size
# Procedure, shortened: (§4)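 HepG2 cells, 600/well, preincubated 5 h with CellTox Green dye, then exposed to Tox21 compounds in DMSO at 37 C for up to 40 h. Dead-cell DNA fluorescence read at the indicated time point.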
# [6] = qHTS RealTime-Glo MT Cell Viability Assay in HepG2 cells - 32 hour (AID 1224877); note: nearly all actives have a fitted effect of over 55% in size; note: potency is the fitted concentration of half-maximal effect
# Procedure, shortened: (§5)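 HepG2 suspension premixed with RealTime-Glo reagents is plated at 600 cells per well and left 5 h at 37 C/5% CO2. Compounds in DMSO then go in, and bioluminescence reflecting viable cell number is recorded over 40 h.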
# [7] = A CellTox Green Cytotoxicity Assay to monitor cytotoxicity in HepG2 cells - 24 hour (AID 1224878); note: nearly all actives have a fitted effect of over 45% in size
# Procedure, shortened: as §4
# [8] = A CellTox Green Cytotoxicity Assay to monitor cytotoxicity in HepG2 cells - 40 hour (AID 1224879); note: nearly all actives have a fitted effect of over 40% in size; note: potency is the fitted concentration of half-maximal effect
# Procedure, shortened: as §4
# [9] = A CellTox Green Cytotoxicity Assay to monitor cytotoxicity in HEK293 cells - 32 hour (AID 1224881); note: nearly all actives have a fitted effect of over 40% in size
# Procedure, shortened: as §3
# [10] = A CellTox Green Cytotoxicity Assay to monitor cytotoxicity in HepG2 cells - 0 hour (AID 1224882); note: nearly all actives have a fitted effect of over 35% in size
# Procedure, shortened: as §4
# [11] = A CellTox Green Cytotoxicity Assay to monitor cytotoxicity in HepG2 cells - 32 hour (AID 1224883); note: nearly all actives have a fitted effect of over 50% in size; note: potency is the fitted concentration of half-maximal effect
# Procedure, shortened: as §4
# [12] = A CellTox Green Cytotoxicity Assay to monitor cytotoxicity in HEK293 cells - 8 hour (AID 1224884); note: nearly all actives have a fitted effect of over 35% in size
# Procedure, shortened: as §3
# [13] = qHTS RealTime-Glo MT Cell Viability Assay in HepG2 cells - 16 hour (AID 1224885); note: nearly all actives have a fitted effect of over 50% in size
# Procedure, shortened: as §5
# [14] = qHTS RealTime-Glo MT Cell Viability Assay in HEK293 cells - 24 hour (AID 1224886)
# Procedure, shortened: as §1
# [15] = qHTS RealTime-Glo MT Cell Viability Assay in HEK293 cells - 8 hour (AID 1224887); note: nearly all actives have a fitted effect of over 50% in size; note: potency is the fitted concentration of half-maximal effect
# Procedure, shortened: as §2
# [16] = A CellTox Green Cytotoxicity Assay to monitor cytotoxicity in HEK293 cells - 16 hour (AID 1224888); note: nearly all actives have a fitted effect of over 35% in size
# Procedure, shortened: as §3
# [17] = A CellTox Green Cytotoxicity Assay to monitor cytotoxicity in HepG2 cells - 8 hour (AID 1224890); note: nearly all actives have a fitted effect of over 45% in size
# Procedure, shortened: as §4
# [18] = qHTS RealTime-Glo MT Cell Viability Assay in HEK293 cells - 0 hour (AID 1224880)
# Procedure, shortened: as §2
# [19] = qHTS RealTime-Glo MT Cell Viability Assay in HepG2 cells - 0 hour (AID 1224889); note: nearly all actives have a fitted effect of over 50% in size
# Procedure, shortened: as §5
SMILES,Potency [1],Potency [2],max response [3] [%],Potency [4],Potency [5],Potency [6],Potency [7],Potency [8],Potency [9],Potency [10],Potency [11],Potency [12],Potency [13],Potency [14],Potency [15],Potency [16],Potency [17],Potency [18],Potency [19]
Cc1c(F)c(F)c(COC(=O)C2C(/C=C(\Cl)C(F)(F)F)C2(C)C)c(F)c1F (stereo not given),inactive,inactive,6.54,inactive,inactive,inactive,inactive,inactive,inactive,inactive,inactive,inactive,inactive,inactive,inactive,inactive,inactive,,
CNP(=O)(OC)Oc1ccc(C(C)(C)C)cc1Cl (stereo not given),,inactive,,,,inactive,,54.9 µM (active),,inactive,,inactive,inactive,,,inactive,inactive,inactive,inactive
CC(C)N(C(=O)COc1nnc(C(F)(F)F)s1)c1ccc(F)cc1,34.7 µM (active),,,inactive,inactive,,inactive,inactive,inactive,inactive,inactive,inactive,,,34.7 µM (active),inactive,inactive,inactive,inactive
NC(=O)CI,inactive,,1.19,,,9.86 µM (active),,,,inactive,,,,,inactive,,,inactive,
COP(=O)(OC)O/C(=C/Cl)c1cc(Cl)c(Cl)cc1Cl,,inactive,,inactive,inactive,inactive,inactive,36.6 µM (active),inactive,inactive,,inactive,inactive,,inactive,inactive,inactive,inactive,inactive
O=C1CN=C(c2ccccc2)c2cc(Cl)ccc2N1CC1CC1,,inactive,,inactive,inactive,inactive,inactive,inactive,inactive,inactive,inactive,inactive,inactive,,,inactive,inactive,,
CCOP(=S)(OCC)Oc1cc(Cl)c(Br)cc1Cl,inactive,inactive,-15.7,inactive,inactive,inactive,inactive,inactive,inactive,inactive,inactive,inactive,inactive,,inactive,inactive,inactive,,inactive
Clc1cc(C(Cl)(Cl)Cl)cnc1Cl,,inactive,,,inactive,inactive,,34.7 µM (active),,inactive,34.7 µM (active),inactive,inactive,,,inactive,inactive,,inactive
ClP(Cl)(Cl)(Cl)Cl,,,,inactive,inactive,,,,,inactive,,inactive,,,inactive,inactive,inactive,,
